Hits are enriched below; roughly 2% of the tested compounds scored in any of these assays.
CHRM4 antagonist: antagonists of human muscarinic M4 receptor (CHRM4) | P08173 | CHO-hM4 cells, ACh EC80, Fluo-8 calcium fluorescence | inhibition, % at 3 µM | 360,000 tested, 0.73% active;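 active = inhibition above its plate's cutoff, the mean inhibition of sample wells plus 3 SD, cut at about 27% in these data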;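 note: 0% = acetylcholine EC80 with DMSO and 100% = DMSO without agonist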
Target sequence (P08173 whole entry, looked up): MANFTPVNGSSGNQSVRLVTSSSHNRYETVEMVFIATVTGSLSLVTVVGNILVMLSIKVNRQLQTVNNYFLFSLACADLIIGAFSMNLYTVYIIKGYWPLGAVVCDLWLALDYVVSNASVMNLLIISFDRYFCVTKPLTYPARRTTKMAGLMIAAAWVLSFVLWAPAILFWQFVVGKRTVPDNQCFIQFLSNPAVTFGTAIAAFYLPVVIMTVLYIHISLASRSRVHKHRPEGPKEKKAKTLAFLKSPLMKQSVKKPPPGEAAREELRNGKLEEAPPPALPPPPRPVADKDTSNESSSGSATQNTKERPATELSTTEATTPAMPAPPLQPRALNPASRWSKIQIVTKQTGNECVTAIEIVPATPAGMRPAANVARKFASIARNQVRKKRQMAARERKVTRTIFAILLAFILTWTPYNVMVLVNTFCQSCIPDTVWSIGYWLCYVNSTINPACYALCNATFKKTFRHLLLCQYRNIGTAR
CHRM4 agonist: agonists of human muscarinic M4 receptor (CHRM4); CHO-K1 hM4/Gqi5, Fluo-8 calcium fluorescence; vehicle 0%, full acetylcholine response 100%; activation, % at 3 µM; 360,000 tested, 0.14% active; AID 624127;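 active = activation above the run mean over all test wells plus 3 SD, cut at about 32% in these data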;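 note: peak over basal fluorescence ratio per well then scaled between controls; 0% = DMSO wells and 100% = acetylcholine at EC100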
CHRM4 PAM: potentiates acetylcholine response at human M4 receptor. 360,000 tested, 0.4% active. activation, % at 3 µM. AID 624126. P08173. CHO-K1 hM4/Gqi5, Fluo-8 calcium fluorescence, ACh EC20; 0% = ACh EC20, 100% = maximal ACh;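 active = activation above its plate's cutoff, the mean activation of sample wells plus 3 SD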
CHO-K1 Ca PAM: counter-screen for M1 PAMs: effect in parental CHO-K1 cells; AID 602247; activation, % at 3 µM; ATP EC20, Fluo-8 calcium fluorescence; 0% at ATP EC20, 100% at ATP max; 360,000 tested, 0.02% active;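 active = activation above the run cutoff, the mean activation of all test compounds plus 3 SD, cut at about 40% in these data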;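 note: peak over basal fluorescence ratio in a 140 s read after ATP addition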
CHO-K1 Ca antag: nonselective inhibitor or artifact in parental CHO-K1 cells; inhibition, % at 3 µM; 360,000 tested, 0.6% active; ATP-induced calcium, Fluo-8 fluorescence; AID 602250;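 active = inhibition above a per-plate cutoff, the plate's mean sample inhibition plus 3 SD, cut at about 24% in these data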;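 note: 0% = DMSO plus EC80 ATP and 100% = DMSO alone without ATP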
CHO-K1 Ca ag: counter-screen for M1 agonists: effect in parental CHO-K1 cells; activation, % at 3 µM; 360,000 tested, 0.48% active; Fluo-8 calcium fluorescence; scaled to maximal ATP response, vehicle zero; AID 602248; in the data active = activation above about 15%;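 note: untransfected CHO-K1 host cells lacking M1 receptor as counterscreen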
Active calls of the source: *.

SMILES	CHRM4 antagonist	CHRM4 agonist	CHRM4 PAM	CHO-K1 Ca PAM	CHO-K1 Ca antag	CHO-K1 Ca ag
c1ccc(COc2ccc(Nc3ncnc4nc[nH]c34)cc2)cc1	-7	8	-3	0	24*	1
O=C(c1ccccc1)c1nn(-c2ccc(Cl)cc2)c(=O)cc1C(F)(F)F	11	-1	-9	5	6	19*
Oc1ccc(Nc2nc(-c3ccc(O)cc3)cs2)cc1	-2	0	34*	17	-11	0
COc1ccc(/C=N/NC(=O)c2ccoc2C)cc1OC	1	0	1	16	-6	0
COc1ccc(/C=C/C(=O)NNc2c(F)c(F)cc(F)c2F)cc1OC	4	1	-2	-7	25*	0
Cc1ccc(C)c(OCCC(=O)OCC(=O)NCc2ccccc2)c1	-1	1	-1	-8	0	0
Cc1ccc(Cl)cc1N1CCN(C(=O)CN2C(=O)c3cccc4cccc2c34)CC1	1	1	-8	-6	26*	0
COc1ccc(C2c3cc(OC)c(OC)cc3CCN2C(=O)c2ccccc2)cc1OC (centres undefined)	-10	-2	10	4	0	0
O=C(NCc1ccccn1)c1ccc(=O)oc1	10	1	31*	-4	10	0
O=C(Nc1nnc(CCN2CCCCC2)s1)c1ccccc1Cl	-4	1	2	11	-5	20*
CC(C)N(C(=O)CSc1nc2c([nH]1)c(=O)n(C)c(=O)n2C)c1ccccc1	-16	1	17*	2	-11	0
Cc1cc(NCCCCCCCNc2cc(C)nc3cc([N+](=O)[O-])ccc23)c2ccc([N+](=O)[O-])cc2n1	43*	2	-10	0	-7	0
Cc1ccc(C(=O)NC(=S)NNC(=O)c2ccccc2O)cc1	-2	0	3	3	-11	0
Cc1cccc(CN2CCC(n3nccc3NC(=O)CCCc3ccccc3)CC2)n1	-8	2	-4	-20	-1	1
OC[C@@H]1CN(Cc2ccc(-c3ccccc3)cc2)C[C@H](n2cnc3c(NC4CCC4)ncnc32)O1	28*	17	-10	-11	23	11
CCc1csc(CNC(=O)C2CCC(=O)N(Cc3cccc(F)c3)C2)n1 (centres undefined)	-7	1	1	26	-14	2
CS/C(=N/S(=O)(=O)c1ccc(C)cc1)c1ccccc1	-7	2	24*	5	2	0
CCN(CC)CCNC(=O)c1ccc(NC(=O)c2cccc(S(=O)(=O)Nc3ccc(C)cc3)c2)cc1	43*	1	-20	17	-10	2
C[C@H]1CN([C@@H](C)CO)C(=O)CCCn2nncc2CO[C@H]1CN(C)C(=O)c1cc(-c2ccccc2)on1	-7	1	8	20	0	0
COC(=O)c1cc(Br)c(=O)n(-c2nccs2)c1	-15	1	28*	9	2	0
C[C@H](CO)N1C[C@H](C)[C@@H](CN(C)C(=O)NC2CCCCC2)Oc2ccc(NC(=O)CCC(F)(F)F)cc2C1=O	0	2	24*	-5	-1	0
Cc1ccccc1C(=O)N1CCN(c2ccc(NC(=O)CSc3ccc(Cl)cc3)cc2)CC1	27*	19	-11	-3	10	6
CC(C)N(C(=O)C(=O)c1cccn1-c1ccccc1C#N)C(C)C	1	1	17*	-4	4	0
CCN(CC)CCCNC(=O)/C=C/C(=O)O	-1	1	1	-5	-2	0
CCOC(=O)C1(C)CCN1C(=O)c1ccccc1 (centres undefined)	0	1	5	1	-9	0
SMILES	CHRM4 antagonist	CHRM4 agonist	CHRM4 PAM	CHO-K1 Ca PAM	CHO-K1 Ca antag	CHO-K1 Ca ag
FC(F)Oc1ccc(NC(=S)NC2CCSc3ccccc32)cc1 (centres undefined)	60*	17	-19	-4	20	15
Cc1ccc(-c2nc(Nc3cccc(C)c3)sc2CC(=O)O)cc1	-15	3	5	-11	26*	1
CCOC(=O)Nc1ccc2c(c1)N(C(=O)C(C)N1CCCC1)c1ccccc1CC2 (centres undefined)	60*	1	-16	4	-6	0
CC[C@H](C)[C@H]1CNC(=S)N1CC1CCN(CC2CCC(C)CC2)CC1 (some centres undefined)	10	1	-11	3	-3	1
Cc1onc(-c2ccccc2)c1C(=O)Nc1nnc(N(C)Cc2ccccc2)s1	-11	5	18*	14	-1	0
N#Cc1cccc(OCCCN2CCC(C(O)(c3ccccc3)c3ccccc3)CC2)c1	24	11	-14	17	-12	4
CC1=C(C(=O)Nc2cccc(C(=O)NC3CCCCC3C)c2)SCCO1 (centres undefined)	5	6	-8	-10	-3	3
Cc1cccc(CCNS(=O)(=O)c2ccc3c(c2)CCN3C(=O)CCC(=O)O)c1	-5	0	15	3	4	0
CC(=O)Nc1ccc(SC[C@H](C)CN2CC[C@H](O)CCC2=O)cc1	6	1	-3	-9	14	0
Oc1ccc2ccccc2c1Br	-5	1	-2	-9	24*	0
CCOC(=O)c1ccc(N2CCN(c3ccc(F)cc3)CC2)c(NC(=O)Nc2cccc(OC)c2)c1	-3	3	3	26	-12	1
Cc1ccc(C(OCC(C)(C)C[N+](C)(C)C)c2ccccc2)cc1 (centres undefined)	52*	2	-21	-15	19	-1
COc1ccc(NC(=O)c2cccc(S(=O)(=O)Nc3ccc(Br)cc3)c2)cn1	3	18	-16	-1	18	16*
O=c1nc(SCc2c(F)cccc2Cl)nc(-c2ccc(Cl)cc2)[nH]1	-20	1	39*	23	-15	1
CCCCC(=O)NC(=S)NNC(=O)c1ccc(Cl)cc1Cl	8	3	-2	3	-16	26*
Cc1ccc(S(=O)(=O)N2CCOC2CNC(=O)C(=O)NCc2cccnc2)cc1 (centres undefined)	7	0	-2	-10	36*	2
Cc1cccc2cc(CN(CCN(C)C)C(=S)Nc3ccccc3)c(=O)[nH]c12	-7	2	36*	25	-8	1
O=C(CC(=O)c1ccccc1)c1ccccc1	-2	-1	-1	18	-4	0
CC1=C(C(=O)N2CCCCCC2)CC(CC(=O)NCCCN(C)C)C(=O)N1Cc1ccc(C(C)(C)C)cc1 (centres undefined)	1	0	0	14	-19	1
Nc1ccc(OCc2ccccc2)cc1	-5	0	0	15	-1	0
CCC1Oc2ccccc2N(CC(=O)Nc2ccccc2OC)C1=O (centres undefined)	2	2	4	-9	24*	2
COc1cc(/C=C2\SC(=S)N(NC(=O)c3cccnc3)C2=O)ccc1O	4	4	-13	-6	20	4

Screens as filed in PubChem BioAssay.
